The entries come from a sample that favours hits as a whole.
CBX7 AlphaScr: CBX7 inhibition, primary AlphaScreen | normalised signal (fraction of DMSO) (test concentration not listed) | O95931 | AID 1224903 | hit rate 1.1% among 66,000 | AlphaScreen His6-CBX7 / biotin-H3K27me3 peptide binding; stronger effect = lower value; in the data active = normalised signal below about 0.5
Target sequence (O95931 whole entry, looked up): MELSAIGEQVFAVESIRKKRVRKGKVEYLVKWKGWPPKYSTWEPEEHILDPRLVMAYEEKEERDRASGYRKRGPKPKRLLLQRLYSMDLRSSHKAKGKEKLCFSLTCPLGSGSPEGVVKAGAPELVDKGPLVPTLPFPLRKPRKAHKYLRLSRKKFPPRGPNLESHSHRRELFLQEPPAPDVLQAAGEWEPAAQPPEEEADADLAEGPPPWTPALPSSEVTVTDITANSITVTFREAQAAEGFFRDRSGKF
* = called active by the depositor.

`CCC(=O)Nc1nc(C)c(-c2csc(Nc3ccc(OC)cc3)n2)s1` gave CBX7 AlphaScr 0.5*.
`COc1ccc(C(=O)Nc2c3c(nn2-c2ccc(C)cc2)CSC3)cc1` gave CBX7 AlphaScr 0.92.
Screening Cc1ccc(Nc2nnc(C(C)(C)C)c(=O)[nH]2)cc1 returned CBX7 AlphaScr 1.3.
Screening CC(C)c1ccc2oc(-c3ccc(NC(=O)c4ccc(Cl)cc4)cc3)nc2c1 returned CBX7 AlphaScr 0.97.
Screening COc1ccc(C(=O)Nc2nc(-c3ccccc3)cs2)cc1OC returned CBX7 AlphaScr 0.83.
`Cc1ccc(-c2ccc(=O)n(CCC(=O)NCCN(CC(C)C)CC(C)C)n2)cc1` gave CBX7 AlphaScr 0.96.
For CN(C)c1ccc(C2NC(C(=O)O)Cc3c2[nH]c2ccccc32)cc1 (stereo not given) the results were CBX7 AlphaScr 0.25*.
For CCN(CC)C(C(=O)NC1CCCCC1)c1ccc(Cl)cc1 (stereo not given) the results were CBX7 AlphaScr 1.2.
Screening Oc1ccc(-c2nc(-c3ccccc3)c(-c3cccs3)[nH]2)cc1 returned CBX7 AlphaScr 0.47*.
For COc1ccccc1C(=O)N1CC(=O)Nc2ccc(F)cc2C1c1ccccc1 (stereo not given) the results were CBX7 AlphaScr 1.1.
Screening CCCN(CCC)S(=O)(=O)c1ccc(C(=O)Nc2nnc(-c3ccccc3Cl)o2)cc1 returned CBX7 AlphaScr 1.1.
Screening CC(C(=O)NCc1ccccn1)N1C(=O)COc2ccc(Cl)cc21 (stereo not given) returned CBX7 AlphaScr 0.82.
For Cc1c(C(=O)NCCC(C)C)oc2ccc(S(=O)(=O)N3CCC4(CC3)OCCO4)cc12 the results were CBX7 AlphaScr 1.2.
For CCCCCn1c(SCC(=O)OCC)nc2cc(C(=O)NCC3CCCO3)ccc2c1=O (stereo not given) the results were CBX7 AlphaScr 1.2.
Screening CN1C(=O)CC(NCc2ccc(S(N)(=O)=O)cc2)C1=O (stereo not given) returned CBX7 AlphaScr 1.1.
For COc1cc(OC)cc(-c2nnc(NC(=O)c3ccc(S(=O)(=O)N(C)Cc4ccccc4)cc3)o2)c1 the results were CBX7 AlphaScr 0.076*.
`Cc1ccc(-c2nc(-c3ccc(F)cc3)[nH]c2-c2ccccc2)cc1C` gave CBX7 AlphaScr 0.96.
For CCN1CCN(CCCNC(=O)c2cc(-c3ccc(C)c(C)c3)nc3ccccc23)CC1 the results were CBX7 AlphaScr 1.2.
CCC(=O)Nc1nc(C)c(-c2csc(Nc3ccccn3)n2)s1 was read as CBX7 AlphaScr 0.88.
For COc1ccc(-c2csc(Nc3ccc(N)cc3)n2)cc1 the results were CBX7 AlphaScr 0.41*.
Screening OC1CCCc2c1[nH]c1ccc(OCc3ccccc3)cc21 (stereo not given) returned CBX7 AlphaScr 0.43*.
Screening COc1cccc(-c2nc(-c3ccccc3)c(-c3cccs3)[nH]2)c1 returned CBX7 AlphaScr 0.95.
Cc1nnc(NC(=O)c2ccc(S(=O)(=O)N3CCCCCC3)cc2)o1 was read as CBX7 AlphaScr 0.002*.
`COc1cc(OC)cc(-c2nnc(NC(=O)c3ccc(S(=O)(=O)N4CC(C)OC(C)C4)cc3)o2)c1` (stereo not given) gave CBX7 AlphaScr 0.91.
CCC(=O)Nc1nc(C)c(-c2csc(Nc3cc(OC)ccc3OC)n2)s1 was read as CBX7 AlphaScr 0.5*.
For COc1ccc(Nc2nc(-c3sc(N)nc3C)cs2)cc1 the results were CBX7 AlphaScr 0.31*.
For O=C(O)c1ccc(-c2nc(-c3cccc(Cl)c3)c(-c3ccccc3)[nH]2)cc1 the results were CBX7 AlphaScr 0.72.
`COc1ccc(Cn2c(-c3ccc(C)cc3)cc3c2CC(C)(C)CC3=O)cc1` gave CBX7 AlphaScr 0.8.
COc1ccc(Cl)cc1Nc1nnc(Cc2cccnc2)c2ccccc12 was read as CBX7 AlphaScr 0.96.
O=C1Nc2ccccc2Oc2cc([N+](=O)[O-])cc(Oc3cccc(Cl)c3)c21 was read as CBX7 AlphaScr 0.37*.
O=C(O)c1cc(-n2c(/C=C\c3ccc(F)c(F)c3)nc3ccccc3c2=O)ccc1Cl was read as CBX7 AlphaScr 0.99.
For O=C(CN1C(=O)CSc2ncccc21)NCCN1CCCCCC1 the results were CBX7 AlphaScr 1.1.
For CC(=O)N1CCc2cc(S(=O)(=O)N(CCc3ccccc3)Cc3ccccc3)ccc21 the results were CBX7 AlphaScr 0.78.
For COc1ccc(Cl)cc1NC(=O)CCc1c(C)nc2cc(-c3ccccc3OC)nn2c1C the results were CBX7 AlphaScr 0.96.
COc1c(Cl)ccc(Cl)c1C(=O)Nc1ccc(F)cc1 was read as CBX7 AlphaScr 1.1.
`COc1cc(NC(=O)Cc2ccc(OC)c(OC)c2)c2ncccc2c1` gave CBX7 AlphaScr 1.
For Cc1nn(-c2ccccc2)c(Cl)c1C(=O)Nc1ccc(C)c2cccnc12 the results were CBX7 AlphaScr 0.96.
`CCc1nnc(NC(=O)Nc2cccs2)s1` gave CBX7 AlphaScr 1.
CCOC(=O)C1CCCN(c2c(NC3CCC(C)CC3)c(=O)c2=O)C1 (stereo not given) was read as CBX7 AlphaScr 0.98.
`Cc1cccc(-n2cc(-c3ccc(Cl)cc3)[nH]c2=O)c1` gave CBX7 AlphaScr 0.99.
Screening CCN(Cc1ccccc1)S(=O)(=O)c1ccc2c(c1)CCN2C(C)=O returned CBX7 AlphaScr 1.4.
Clc1ccc(-c2nc(-c3ccccc3)c(-c3ccccc3)[nH]2)cc1Cl was read as CBX7 AlphaScr 0.92.
Screening CCC(C)NC(=O)c1ccc2c(c1)N(Cc1ccccc1Cl)C(=O)CS2 (stereo not given) returned CBX7 AlphaScr 0.99.
`CCc1ccc(NC(=O)C(NS(=O)(=O)c2ccc3nc(C)sc3c2)C(C)C)cc1` (stereo not given) gave CBX7 AlphaScr 1.
Screening Cc1ccccc1OCc1nc(C#N)c(N2CCCCC2)o1 returned CBX7 AlphaScr 0.71.
For CC1CCCN(S(=O)(=O)c2ccc(C(=O)Nc3nnc(C4CC4)o3)cc2)C1 (stereo not given) the results were CBX7 AlphaScr 0.6.
Screening CC(C)(C)OC(=O)N1CCN(c2nc(-c3ccccc3Cl)c3cc(Br)ccc3n2)CC1 returned CBX7 AlphaScr 1.5.
`COC(=O)c1cccc(CNCCc2c(C)[nH]c3ccc(OC)cc23)c1` gave CBX7 AlphaScr 0.7.
Screening Nc1ccc(-c2nc3ccc(C(=O)O)cc3[nH]2)cc1 returned CBX7 AlphaScr 0.97.
CCOc1ccc(-n2nc3ccc(NC(=O)c4ccccc4Cl)cc3n2)cc1 was read as CBX7 AlphaScr 0.9.
Screening CCc1ccc2oc(-c3cccc(NC(=O)c4ccc(F)cc4)c3)nc2c1 returned CBX7 AlphaScr 1.
O=S1(=O)N=C(N2CCCCCC2)c2ccccc21 was read as CBX7 AlphaScr 1.
`CC(C)CCNC(=O)c1csc2c1CCCC2` gave CBX7 AlphaScr 1.1.
Screening OC1(c2ccc(Cl)cc2)CCN(CCCNc2cccc(Cl)c2)CC1 returned CBX7 AlphaScr 0.79.
For Cc1cccc(NC(=O)CSc2nnc(CNC(=O)c3c(F)cccc3Cl)o2)c1 the results were CBX7 AlphaScr 1.1.
COc1ccc(NC(=O)[C@H](Cc2ccccc2)N2Cc3ccccc3C2=O)cc1OC was read as CBX7 AlphaScr 0.42*.
Screening CCCn1cnc2cc(NCc3ccc(C)cc3)ccc21 returned CBX7 AlphaScr 0.46*.
For Clc1ccc(Nc2c(-c3ccccn3)nc3ccc(Cl)cn23)cc1 the results were CBX7 AlphaScr 0.92.
`CCOC(=O)c1c(NC(=O)CCc2ccc(OC)cc2)sc2c1CCC(C)C2` (stereo not given) gave CBX7 AlphaScr 1.1.
Screening Cc1ccc(C2CC(C(F)(F)F)n3ncc(C(=O)Nc4cccc(C(C)O)c4)c3N2)cc1 (stereo not given) returned CBX7 AlphaScr 0.91.
COc1ccc(NC2c3ncccc3C(=O)N2Cc2ccc(F)cc2)cc1Cl (stereo not given) was read as CBX7 AlphaScr 0.62.
`Cc1noc(C)c1S(=O)(=O)N1CCCC(C(=O)NCc2ccc3c(c2)OCO3)C1` (stereo not given) gave CBX7 AlphaScr 1.3.
`COc1ccccc1-n1cnc2cc(Nc3nnc(C)c4ccccc34)ccc21` gave CBX7 AlphaScr 1.

High-throughput results: PubChem BioAssay, Bradner/Qi Labs at DFCI
